Inconclusive results are not listed. A number with no mark means an inactive call. Activity calls are given as the source filed them.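 Rule for the calls: active = dose-dependent loss of cell ATP signal giving a full or clear fitted curve, ranked by lower potency value; inconclusive = weak partial curve or response only at the top dose; inactive = no loss of viability signal.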
Assay: Cell Viability - Jurkat (AID 426);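 note: cells exposed to compound for 40 hours at 37 °C before ATP read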
Details: qHTS
Description: NIH Chemical Genomics Center [NCGC]
NIH Molecular Libraries Screening Centers Network [MLSCN]
National Institutes of Environmental Health Sciences [NIEHS]
National Toxicology Program [NTP]
We have developed a 1536-well cell-based assay for quantitative high throughput screening (qHTS) against a number of cell lines to determine in vitro cytotoxicity of small molecules. This particular assay uses the Jurkat cell line (Clone E6-1) which is derived from the human T cell leukemia.
NCGC Assay Protocol Summary:
The CellTiter-Glo luminescent cell viability assay (Promega) is a homogeneous method to measure the number of viable cells in culture. The end point readout of this assay is based on quantitation of intracellular ATP, an indicator of metabolic activity, using the luciferase reaction. Luciferase catalyzes the oxidation of beetle Luciferin to oxyluciferin and light in the presence of ATP. The luminescent signal is proportional to amount of ATP present.
Using the CellTiter-Glo luminescent cell viability assay, the amount of cellular ATP was measured in the Jurkat cell line with complete culture medium following compound treatment for 40 hours. The assay was performed in opaque white Kalypsys 1536-well plates. In the screen, tamoxifen and doxorubicin were used as positive controls. Library compounds were measured for their ability to cause acute toxicity in the cell line, as reflected by a decrease in intracellular ATP levels, in a concentration-dependent manner. […] AC50 values were determined from concentration-response data modeled with the standard Hill equation.
qHTS protocol for CellTiter Glo Jurkat cellular assay
[Step] [Parameter] [Value] [Description]
1. Reagent; 5 uL; 5000 Jurkat cells/well
3. Controls; 23 nL; Tamoxifen 0.34 uM to 100 uM & Doxorubicin 0.02 nM to 100 uM
4. Time; 40 hr; 37 °C incubation
5. Reagent; 5 uL; CellTiter Glo reagent
6. Time; 20 min; Room Temperature
7. Detection; Luminescence; Viewlux plate reader
Keywords: cell viability, cytotoxicity, Jurkat cell line, luminescence, NTPHTS, NTPHTS_NCGC, NIEHS, EPA, DSSTox, MLSMR, MLSCN, NIH Roadmap, qHTS, NCGC
Potency is the fitted concentration of half-maximal effect.

Row | SMILES | Potency
1 | Oc1cc2c(cc1O)[C@H]1c3ccc(O)c(O)c3OC[C@@]1(O)C2 | 35.9 µM (active)
2 | C/C=C1/C(=O)C[C@H]2[C@@H]3CCC4=CC(=O)CC[C@]4(C)[C@H]3CC[C@]12C | 56.2 µM (active)
3 | CCCC(=O)OC(=O)CCC | > 92 µM
4 | C=Cc1cccc(C)c1 | > 92 µM
5 | C=CC(=O)OCCCCCCOC(=O)C=C | 21.1 µM (active)
6 | CCCCCCCCC1CO1 (stereo not given) | > 92 µM
7 | OC1CCCCC1 | > 92 µM
8 | CN(C)c1ccc(Cc2ccc(N(C)C)cc2)cc1 | > 92 µM
9 | c1cc2c3c(c1)ccc1cccc(c13)C2 | > 92 µM
10 | CC(=O)c1ccc(Cl)c(Cl)c1Cl | > 92 µM
11 | Cc1c2ccccc2c(C)c2c1ccc1ccccc12 | 36.6 µM (active)
12 | Cc1cc(=O)oc2cc(O)cc(O)c12 | > 92 µM
13 | Oc1ccc(O)c2c(O)cccc12 | 30 µM (active)
14 | N=C1C=CC(=C(c2ccc(N)cc2)c2ccc(N)cc2)C=C1 | 15.1 µM (active)
15 | Nc1cc([N+](=O)[O-])ccc1O | > 92 µM
16 | CCCCC(CC)COCCCN (stereo not given) | > 92 µM
17 | CCCCC(CC)COC(=O)COc1ccc(Cl)cc1Cl (stereo not given) | > 92 µM
18 | CC(=O)OCc1ccc2c(c1)OCO2 | > 92 µM
19 | c1ccc(CSCc2ccccc2)cc1 | > 92 µM
20 | Nc1ccc(-c2ccc(N)c(O)c2)cc1O | 32.3 µM (active)

Row | SMILES | Potency
21 | Brc1ccc(-c2ccccc2)cc1 | > 92 µM
22 | OCC(CBr)(CBr)CBr | > 92 µM
23 | O=C(O)c1cc(N=Nc2ccc([N+](=O)[O-])cc2)ccc1O | > 92 µM
24 | CCNC(=S)NCC | > 92 µM
25 | O=[N+]([O-])c1ccc(F)cc1F | > 92 µM
26 | CC1=C(/C=C/C(C)=C/C=C/C(C)=C/C=O)C(C)(C)CCC1 | 21.5 µM (active)
27 | O=C(Cl)c1ccc([N+](=O)[O-])cc1 | > 92 µM
28 | Cc1cccnc1 | > 92 µM
29 | Cc1c(N)cccc1Cl | > 92 µM
30 | Cc1ccc(S(N)(=O)=O)cc1 | > 92 µM
31 | Cc1ccc2ccc3cccc4ccc1c2c34 | > 92 µM
32 | Cc1ccc(N)cc1[N+](=O)[O-] | > 92 µM
33 | CC(C)S | > 92 µM
34 | CCCCCCCC/C=C\CCCCCCCC(=O)N(CCO)CCO | 68.3 µM (active)
35 | C1CCCNCC1 | > 92 µM
36 | CC(C)COC(=O)COc1cc(Cl)c(Cl)cc1Cl | > 92 µM
37 | C=C1CC[C@H](O)C/C1=C/C=C1\CCC[C@]2(C)[C@@H]([C@H](C)CCCC(C)C)CC[C@@H]12 | 27.5 µM (active)
38 | NC(=O)c1ccc([N+](=O)[O-])cc1 | > 92 µM
39 | C[Si](C)(C)Cl | > 92 µM
40 | c1ccc2ncccc2c1 | > 92 µM
